# Among all 310,000 compounds or so, about 14,000 (4.5%) showed an effect of 50% or more. Effects have a minus sign here. Only a selection was taken, and strong results are over-represented in it overall.
# Target: human ether-à-go-go-related gene (hERG) potassium channel (human, UniProt Q12809)
# Assay: primary screen, population patch clamp on CHO cells stably expressing hERG; higher = less effect of the substance
# 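Also: peak tail current of the secondary pulse compared with the same well before compound.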
# human ether-à-go-go-related gene (hERG) potassium channel, sequence (Q12809 whole entry, looked up): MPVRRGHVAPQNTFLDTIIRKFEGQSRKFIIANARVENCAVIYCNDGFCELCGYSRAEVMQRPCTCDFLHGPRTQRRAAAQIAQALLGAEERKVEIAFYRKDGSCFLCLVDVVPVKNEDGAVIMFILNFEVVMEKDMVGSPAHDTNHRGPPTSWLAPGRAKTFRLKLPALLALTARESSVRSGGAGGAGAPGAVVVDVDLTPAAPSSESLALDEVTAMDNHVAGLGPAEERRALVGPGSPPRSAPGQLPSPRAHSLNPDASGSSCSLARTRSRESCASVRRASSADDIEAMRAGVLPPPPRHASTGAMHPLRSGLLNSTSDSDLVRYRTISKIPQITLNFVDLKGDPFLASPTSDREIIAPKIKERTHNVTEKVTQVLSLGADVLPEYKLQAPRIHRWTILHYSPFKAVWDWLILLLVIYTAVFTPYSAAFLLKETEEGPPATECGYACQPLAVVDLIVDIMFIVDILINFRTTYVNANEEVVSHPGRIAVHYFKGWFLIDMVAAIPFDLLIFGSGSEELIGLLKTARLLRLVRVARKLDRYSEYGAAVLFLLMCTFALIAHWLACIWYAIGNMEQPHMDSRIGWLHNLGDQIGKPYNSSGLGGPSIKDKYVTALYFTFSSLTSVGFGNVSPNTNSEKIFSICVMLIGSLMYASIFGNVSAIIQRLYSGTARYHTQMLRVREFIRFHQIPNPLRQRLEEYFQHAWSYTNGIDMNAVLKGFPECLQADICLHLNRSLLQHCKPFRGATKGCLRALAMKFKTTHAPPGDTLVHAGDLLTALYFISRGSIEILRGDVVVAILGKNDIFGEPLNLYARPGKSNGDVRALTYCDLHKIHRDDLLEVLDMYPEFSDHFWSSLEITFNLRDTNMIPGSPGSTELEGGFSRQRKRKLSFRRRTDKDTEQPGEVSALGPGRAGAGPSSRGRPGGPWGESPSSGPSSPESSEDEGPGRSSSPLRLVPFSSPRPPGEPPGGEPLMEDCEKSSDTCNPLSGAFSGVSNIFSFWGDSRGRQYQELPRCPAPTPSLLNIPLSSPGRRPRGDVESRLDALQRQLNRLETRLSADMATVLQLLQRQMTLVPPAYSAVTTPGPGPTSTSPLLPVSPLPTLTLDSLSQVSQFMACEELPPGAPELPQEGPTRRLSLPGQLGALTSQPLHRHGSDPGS
row,SMILES,"hERG current change (%, negative = inhibition) at 10uM [%]"
1,COc1ccc(NS(=O)(=O)c2cc3c4c(c2)C(C)C(=O)N4CCC3)cc1 (centres unmarked),10.3
2,CCOC(=O)C1(CCCc2ccccc2)CCN(Cc2cn(CC)nc2C)CC1,-74.1
3,CC1(C)CC(N2CCCC2)=CC(=[N+]2CCCC2)C1.[I-],-12.1
4,CCOc1cc(CNCCCN2CCOCC2)cc(Cl)c1OCC(=O)NC(C)(C)C.Cl,5.38
5,CC(C)(C)c1ccc(C(=O)NNC(=O)C(=O)N2CCCCC2)cc1,14.3
6,O=C1C2CCCN2C(=O)N1CCCN1CCN(c2ccc([N+](=O)[O-])cc2)CC1 (centres unmarked),-68.3
7,CCOC(=O)c1c(C)[nH]c(C)c1S(=O)(=O)N(C)CC(=O)Nc1ccccc1C,14.4
8,Cc1ccc(/C=C(\NC(=O)c2ccccc2)C(=O)NCCc2ccccn2)o1,-12.8
9,COc1ccc2sc(N(CCCN(C)C)C(=O)c3ccc(S(=O)(=O)N4CCc5ccccc5C4)cc3)nc2c1.Cl,-6.59
10,COc1ccc(S(=O)(=O)N2CCN(Cc3cccc(F)c3)CC2)cc1,-3.34
11,CCN(c1ccccc1)S(=O)(=O)c1ccc(C(=O)Nc2ccncc2)cc1,-68.7
12,COc1ccccc1C(=O)N1CCN(c2cccc(Cl)c2)CC1,0.406
13,CCNC(=O)CSc1nc2cc([N+](=O)[O-])ccc2n1-c1cccc(C(F)(F)F)c1,-35.8
14,COc1ccc(CC(=O)NNC(=O)CCc2ccccc2)cc1OC,14.8
15,CN(CC(=O)Nc1ccccc1Sc1ccccc1)Cc1nc2ccccc2c(=O)[nH]1,-37.1
16,O=C(c1cccs1)N1CCCC(N2CCN(c3cccc(C(F)(F)F)c3)CC2)C1 (centres unmarked),-68.4
17,O=C(C1=NN(c2ccccc2)C2C(=O)N(c3cccc(Cl)c3)C(=O)C12)c1ccccc1 (centres unmarked),1.55
18,c1ccc(-c2csc3ncnc(N4CCN(Cc5ccc6c(c5)OCO6)CC4)c23)cc1,-57.6
19,C/C=C\C=C\C(=O)N1CC2(CC(c3cccc(NC(=O)COc4ccc(Cl)cc4)c3)=NO2)C[C@H]1C(N)=O (some centres unmarked),-76.9
20,O=C(NCCSCc1c(F)cccc1Cl)c1ccc(CN2CCOCC2)cc1,-26.9
21,c1csc(CNc2ncnc3sccc23)c1,-20.3
22,CN(C)c1cc[n+](CC(=O)Nc2cc(C(F)(F)F)ccc2Cl)cc1.[Cl-],7.63
23,COc1ccc(N2CCN(C(=O)c3oc4ccccc4c3NC(=O)Cc3cccc(OC)c3)CC2)cc1,-30.2

row,SMILES,"hERG current change (%, negative = inhibition) at 10uM [%]"
1,C=CCOc1ccc(/C=N/NC(=O)CN2CCCCC2)cc1OC,-61
2,O=C1CN(C(=O)c2ccc(Br)o2)C(c2ccccc2)c2cc(Br)ccc2N1 (centres unmarked),-23.6
3,CC(C)Cc1nc(N2CCN(C(=O)c3ccccc3)CC2)c(C#N)c2c1CCC2,-24.1
4,Cn1[nH]c(-c2ccccc2)c(/C=N/O)c1=O,-15.1
5,O=C(N/N=C\c1ccc(-c2ccc([N+](=O)[O-])cc2)o1)C1COc2ccccc2O1 (centres unmarked),-7.36
6,N#C/C(=C\c1c[nH]c2ccccc12)c1nnc2n1CCCCC2,-29.5
7,CC(CCc1ccccc1)NC(=O)C1CCCN(c2nnc(-n3cccc3)s2)C1 (centres unmarked),-11.2
8,OCC(O)CN(c1ccccc1)c1ccccc1 (centres unmarked),2.58
9,Cc1ccccc1-n1nnnc1SCC(=O)Nc1ccc(N2CCN(C)CC2)cc1,-35.8
10,CN(CC(=O)Nc1ccccc1Cl)C(=O)c1ccc(N2CCCCCC2)c([N+](=O)[O-])c1,-20.2
11,C=CCc1ccc(OCCCNC2CCCC2)c(OC)c1,-48.1
12,CCOc1ccc(NC(=O)CN2CCc3ccccc3C2)cc1,-6.01
13,Cc1ccc(-c2cc(C(=O)N3CCOCC3)c3ccccc3n2)cc1,-3.91
14,COc1ccc(/C=C/C(=O)NC(=S)N2C[C@H]3C[C@H](C2)c2cccc(=O)n2C3)cc1,-18.2
15,CCN(CC)S(=O)(=O)c1cccc(-c2nnc(SCC(=O)c3cc(C)n(C)c3C)o2)c1,-25.5
16,CN(C)C(=O)CSc1nnc(NC(=O)CCc2ccccc2)s1,-5.24
17,CC1(C)CC(=O)C(C=NCCN2CCN(C3CC(=O)N(c4ccc(F)cc4)C3=O)CC2)=C(O)C1 (centres unmarked),6.86
18,Cc1ccc(C(=O)N/C(=C\c2ccc(Cl)cc2)C(=O)NCCN2CCOCC2)cc1,-75.1
19,CCOc1cccc(CN(CC)CC2CCCN(CCc3cccc(OC)c3)C2)c1O (centres unmarked),-66.7
20,CN(C)CCn1c2c(c(SCC(=O)Nc3nccs3)nc1=O)CCCC2,-30
21,CC(C)(C)n1cnc2cc(NC(=O)c3ccccc3)ccc21,-9.28
22,C(=C\c1ccccc1)/CSc1nnc(-c2cnccn2)n1Cc1ccco1,-73.4
23,O=S(=O)(c1ccc(Cl)cc1)N1CCN(C2CCCCCC2)CC1,-17.3

row,SMILES,"hERG current change (%, negative = inhibition) at 10uM [%]"
1,CCOC(=O)C1(CCOc2ccccc2)CCN(Cc2cccn2-c2ncccn2)CC1,-76.4
2,CCn1ccnc1CN(C)C(=O)CCc1nnc(CCC2CCCCC2)o1,-27.7
3,Cc1cccc(NS(=O)(=O)c2cccc(C(=O)N3CCCCCC3)c2)c1,-3.09
4,COC(=O)c1ccc2c(=O)n(CCCCCC(=O)NCc3ccc4c(c3)OCO4)c(=O)[nH]c2c1,-31.7
5,COc1ccc2cc3cc(C(=O)NCCN4CCc5ccccc5C4)oc3nc2c1,-63.3
6,COc1ccc(C(=O)C2CCCN(Cc3c(C)[nH]c4ccccc34)C2)c(OC)c1 (centres unmarked),-70.1
7,CC(=O)CSc1nsc(SCC(C)=O)c1C#N,17.2
8,O=C(OCCNc1ccc(C(F)(F)F)cc1[N+](=O)[O-])c1cc2ccccc2oc1=O,4.72
9,CCc1ccc(NC(=O)C2CCN(S(=O)(=O)c3cnc[nH]3)CC2)cc1,9.27
10,Cc1oc(-c2ccccc2Cl)nc1CSCC(=O)N1CCCC1,-19.9
11,CC1CCCN(CCCNC(=O)CN2C(=O)CSc3ccc(S(=O)(=O)N4CCOCC4)cc32)C1 (centres unmarked),19.5
12,CCc1cccc(CC)c1NC(=O)/C(C#N)=C/c1ccccc1C(F)(F)F,21.4
13,Cn1c(=NCC(O)COc2ccccc2)sc2ccccc21 (centres unmarked),-42.7
14,Br.COc1ccc(/C=N/N(C)C2=NCCN2)c(OC)c1OC,5.63
15,Cc1cccc(N2CCN(Cc3nc(-c4cccc(Cl)c4)oc3C)CC2)n1,-21
16,CC1(/[N+]([O-])=C/c2cccc(Cl)c2)CCCCC1=O (centres unmarked),4.74
17,CCc1nc(N2CCN(C(=S)NCCCOC)CC2)c2c3c(sc2n1)CCCC3,-9.32
18,CCCc1nnc(SCC(=O)Nc2ccc(OCC)cc2)n1N,-3.79
19,Cc1ccc(S(=O)(=O)N/N=C/c2ccc(C(=O)O)cc2)cc1,15.2
20,CCCC(=O)c1ccc(N2CCCCC2)c(F)c1,10.5
21,COc1cc(C(CC(=O)N2CCN(c3ccccc3)CC2)c2c(OC)cc(OC)c3ccc(=O)oc23)cc(OC)c1OC (centres unmarked),-29
22,CCCn1c2ccccc2c2cnn(CC(=O)NC3CCN(Cc4ccccc4)CC3)c(=O)c21,-55.1
23,CCCOc1ccc(C(=O)OCCN2CCCCC2)c(O)c1.Cl,-58.7

row,SMILES,"hERG current change (%, negative = inhibition) at 10uM [%]"
1,Cc1ccc(NC(=S)N2CCN(C(=O)C3CCCO3)CC2)cc1 (centres unmarked),17.8
2,CCNc1ccc([N+](=O)[O-])cc1,4.89
3,Cc1ccc2cc3cc(C(=O)NCCCN4CCCC4)oc3nc2c1,-15.5
4,O=C(O)/C(=C\c1cn(-c2ccccc2)nc1-c1cccnc1)NC(=O)c1ccccc1,7.21
5,COc1ccc(N2CCN(C(=O)c3cc(=O)c4cc(C)ccc4o3)CC2)cc1,-38.1
6,COC(=O)C1Cc2c([nH]c3ccccc23)CN1 (centres unmarked),1.45
7,Cc1csc(NC(=O)CCc2c(C)nc3cc(-c4ccc(Cl)cc4)nn3c2C)n1,-2.4
8,CCN(CC(=O)Nc1c(F)cccc1F)C(=O)c1cccnc1SC,6.33
9,COCCCNC(=O)c1cc(Sc2nnc(C)s2)nc2ccccc12,2.3
10,O=C1NCN(c2ccccc2)C12CCNCC2,3.05
11,O=C(NCc1ccncc1)c1cn(-c2ccccc2)nc1-c1cccnc1,-62
12,Cc1cc(OC(=O)c2ccc(S(=O)(=O)N(C)C)cc2)c([N+](=O)[O-])c(=O)[nH]1,10.6
13,O=C(NC1CCCCC1)C12CC3CC(C1)CC(n1cncn1)(C3)C2,0.934
14,CS(=O)(=O)c1ccc(Cl)c(NC(=O)C2CC(=O)N(Cc3ccco3)C2)c1 (centres unmarked),9.79
15,COc1ccccc1C(=O)Nc1c2c(nn1-c1ccc([N+](=O)[O-])cc1)CS(=O)(=O)C2,11.7
16,COc1cccc(Nc2nc(N)c([N+](=O)[O-])c(N3CCOCC3)n2)c1,-14.2
17,O=C(Nc1nccs1)C1CCCN1/C=C/C(=O)C(F)(F)F (centres unmarked),13.9
18,CCCCn1c(O)c(/C=C/C=C/C=Nc2ccccc2)sc1=S,31
19,O=S(=O)(c1ccccc1)c1nc(-c2ccco2)oc1NCCCn1ccnc1,-65.6
20,CN1CCN(c2nnc(-c3ccc(Cl)cc3)c3ccccc23)CC1,-45.7

# Source: article PMC4336329 (PLoS ONE, 2015)
